This is a sample that favours compounds with a hit; in the whole collection about 7.4% have one here.
NPC1 promoter act – NPC1 promoter activation; Potency, µM (series often up to 9.22 µM), for inactives: at the top dose activation, hits mostly activators; AID 485313; Huh7 NPC1 promoter luciferase reporter, 24 h; hit rate 2.4% among 320,000; note: % of control where 0% means no effect; nearly all actives have a fitted effect of over 60% in size
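Luminescence from an NPC1 promoter-driven luciferase reporter in stably transfected Huh7 cells was measured after 24 h compound treatment at 37 °C, followed by 10 min ambient incubation with luciferase detection reagent.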
Rab9 promoter act – Rab9 promoter activation; hit rate 2.8% among 320,000; AID 485297; Potency, µM (highest dose often 9.22 µM), inactives show at the highest dose activation, negative = inhibition, most hits filed as activators; Huh7 Rab9 promoter-luciferase reporter, luminescence, 24 h; note: % of control where 0% means no effect; nearly all actives have a fitted effect of over 60% in size
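Promoter activation is measured as luciferase luminescence in Huh7 cells stably transfected with a Rab9 promoter–luciferase construct, following 24 h compound exposure at 37 °C and 10 min reagent incubation at ambient temperature.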
ELG1 genotoxic – inducers of genotoxicity in HEK293T ELG1-luciferase cells; hit rate 1.3% among 330,000; AID 504466; Potency, µM (titrated, usually from 46 µM), for the others: at the highest dose activity change, positive = activation, actives largely listed as activators; HEK293T ELG1-luciferase reporter, luminescence, 16 h; note: % of control where 0% means no effect; nearly all actives have a fitted effect of over 60% in size
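HEK293T cells expressing luciferase-tagged ELG1 were treated with compound or DMSO for 16 hr at 37°C. Luciferase activity was then read after 30 min with ONE-Glo at room temperature; rising signal flags genetic stress.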
FLuc counter – counter-screen for miR-21 project: firefly luciferase inhibitors or activators; purified FLuc, Km substrates, luminescence inhibition; Potency, µM (series often up to 57.5 µM), without a hit: at the top dose activity change, negative = inhibition, most hits filed as inhibitors; hit rate 6.9% among 360,000; AID 588342;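 note: plate controls were vehicle for no effect and reference inhibitor for full effect; nearly all actives have a fitted effect of over 55% in size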
Target sequence (P08659 whole entry, looked up): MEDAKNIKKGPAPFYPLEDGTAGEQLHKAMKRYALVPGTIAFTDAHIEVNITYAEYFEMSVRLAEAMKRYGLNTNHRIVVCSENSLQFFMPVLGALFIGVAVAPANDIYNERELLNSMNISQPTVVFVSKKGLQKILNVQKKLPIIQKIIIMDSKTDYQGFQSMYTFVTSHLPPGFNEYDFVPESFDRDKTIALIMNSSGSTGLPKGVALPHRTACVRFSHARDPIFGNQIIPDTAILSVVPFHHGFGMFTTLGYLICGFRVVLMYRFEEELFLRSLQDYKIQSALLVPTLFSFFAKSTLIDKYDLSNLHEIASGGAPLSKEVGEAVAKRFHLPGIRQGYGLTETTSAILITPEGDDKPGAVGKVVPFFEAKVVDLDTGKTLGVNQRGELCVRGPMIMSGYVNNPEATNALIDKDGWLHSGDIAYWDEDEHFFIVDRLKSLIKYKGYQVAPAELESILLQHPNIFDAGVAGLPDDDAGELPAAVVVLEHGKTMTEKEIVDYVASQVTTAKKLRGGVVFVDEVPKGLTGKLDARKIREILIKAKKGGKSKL
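Biochemical qHTS of compounds, final roughly 60 µM downward over six points, against 10 nM purified firefly luciferase using Km concentrations of substrates (10 uM D-luciferin, 10 uM ATP) in Tris acetate pH 7.5 buffer; luminescence output.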
p53 reactivation – mutant p53 re-activation in reporter cells; AID 504706; Potency, µM (top dose mostly 92.2 µM), for inactives: at the highest dose activity change, positive = activation, actives largely listed as activators; hit rate 0.063% among 320,000; H1299 p53-A138V BP100-luciferase reporter, luminescence, 24 h; note: % of control where 0% means no effect; nearly all actives have a fitted effect of over 45% in size
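H1299 (p53-null), stable ts p53-A138V + BP100-Luc; 1000 cells/well, Opti-MEM/10% FBS; cpd 4 pt, 1:5; 24 h, 37 deg C, 5% CO2; detection reagent 10 min RT; luminescence.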
SMN2 splice up – SMN2 splice variant enhancement; hit rate 2.8% among 210,000; Potency, µM (top dose mostly 46.1 µM), for inactives: top-dose activity change, positive = activation, usual class: activators; HEK293 SMN2-luciferase splicing reporter, luminescence, 30-36 h; note: % of control where 0% means no effect; nearly all actives have a fitted effect of over 55% in size
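qHTS luciferase splicing reporter: luminescence rises when SMN2 exon 7 is included in transfected HEK293 cells. Compound exposure lasted 30-36 h at 37C, with 4.5 mM final sodium butyrate as control, followed by a ONE-Glo read.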
* hit, by the source's call; ? = inconclusive; . = no result shown; [ ] = dose if it differs, or a comment. Calls come from the whole dose curve; as a rule, active = well fitted curve in the direction sought with a large enough effect; inconclusive = small, poorly fitted or top-dose-only effect, or another doubt; inactive = no such curve, though single readings can be large; an effect the other way counts as inactive or inconclusive. Potency is the fitted concentration of half-maximal effect.

SMILES	NPC1 promoter act	Rab9 promoter act	ELG1 genotoxic	FLuc counter	p53 reactivation	SMN2 splice up
CCc1nn(CC(=O)NCCCOC)c(=O)c2cc3ccccc3n12	.	.	.	4%	.	-2%
CCOC(=O)c1nn(-c2ccc3ccccc3c2)cc1O	?	23%	15µM*	8.5µM*	15%	13%
CCCC(=O)c1ccc(N2CCN(C(=O)OCC)CC2)c(F)c1	0%	12%	1%	-12%	?	-11%
Cc1ccc(S(=O)(=O)N(C)C)cc1NC(=O)COC(=O)Cc1cccs1	-2%	-5%	2%	0%	1%	.
C=C1C(=O)OC2C[C@@]3(C)CCCC(C)C3=CC12 (stereo not given in full)	.	.	.	.	.	4%
O=C(O)CCSc1nnc(-c2ccc(Cl)cc2Cl)o1	.	.	.	0.85µM*	.	-30%
Cc1c(C(=O)NNC(=O)c2cccnc2)cccc1[N+](=O)[O-]	.	.	0%	.	4%	.
c1ccc(-c2ccc(-c3cn4c(n3)CCC4)cc2)cc1	0.45µM*	?	?	0.85µM*	?	27%
N#Cc1c(N2C(=O)Nc3ccccc3N2O)sc2c1CCCC2	18%	8%	11%	13µM*	30%	-7%
CCC(C(=O)NCc1cccs1)n1nc(C)n2c(cc3occc32)c1=O (stereo not given)	0%	0%	-1%	-5%	9%	.
Cc1cc(C(=O)CN2CCC(C)CC2)c(C)n1-c1ccc(F)cc1	?	1.4µM*	?	9.5µM*	?	13µM*
Nc1ccc(N=Nc2ccccc2)c2ccccc12	?	2%	0%	17µM*	17%	.
COc1ccc(Nc2cc(C)c3c(O)cccc3n2)cc1	7%	20%	4%	21µM*	27%	.
Cc1ccc(S(=O)(=O)Nc2ccc(N=Nc3ccc(O)cc3)cc2)cc1	1%	-4%	4%	-11%	-5%	16%
COCC(=O)Nc1cc(C(=O)Nc2ccccc2C)ccc1Cl	7%	6%	4%	?	-8%	11%
CC(C)C(=O)Nc1ccccc1C(=O)OCC(=O)c1ccc2c(c1)OCCO2	?	2.8µM*	0%	1.3µM*	?	-18%
COC(=O)[C@@H](NC(=O)N1CCC(Cc2ccccc2)CC1)C(C)C	-3%	-1%	-3%	-3%	-9%	.
S=c1[nH]nc(-c2ccncc2)n1/N=C/C(Cl)=C\c1ccccc1	3.5µM*	3.2µM*	-5%	-8%	?	11µM*
CCN1CCOC(=O)C1CC(=O)Nc1cccc(OC)c1 (stereo not given)	.	.	.	2%	.	7%
COc1ccc(-c2nc(-c3ccc(O)cc3O)cs2)cc1OC	16%	?	?	11µM*	0%	?
Cc1csc(CNC(=O)C2CCC(=O)N(CCCc3ccccc3)C2)n1 (stereo not given)	-7%	-1%	2%	-1%	4%	.
Cc1ccsc1CCN1C(=O)N(c2ccccc2)C(=O)C1CC(=O)Nc1ccc(Cl)cc1 (stereo not given)	.	.	.	-14%	.	0%
Cc1cc(=O)c(C(=O)Nc2ccc(N3CCOCC3)cc2N2CCOCC2)nn1-c1ccccc1Cl	.	.	0%	.	-4%	.
Cn1c(=O)c2c(ncn2CCSS(=O)(=O)O)n(C)c1=O	.	.	.	.	.	-7%[9.22 µM]
COc1cc(-c2[o+]c3cc(O)cc(O)c3cc2O)cc(O)c1O	.	.	.	.	.	-4%[9.22 µM]
SMILES	NPC1 promoter act	Rab9 promoter act	ELG1 genotoxic	FLuc counter	p53 reactivation	SMN2 splice up
O=C(c1cn(-c2ccccc2)nc1-c1cccs1)N1CCN(c2ccc(F)cc2)CC1	2%	-3%	-8%	13µM*	?	.
CCOc1ccc(-c2cc(CCCC(=O)NCCc3cc(OC)c(OC)c(OC)c3)no2)cc1	.	.	.	13µM*	.	-17%
COc1cc(C(=O)N/N=C/c2cn(Cc3cccc(F)c3)c3ccccc23)ccc1O	-3%	1%	0%	?	-18%	.
CNC(=O)c1cc2c(s1)CCCCCC2	0%	3%	0%	13µM*	2%	4%
CC1=NN(C(N)=S)C(=O)C1N=Nc1cccc(C(=O)O)c1 (stereo not given)	?	2.5µM*	2%	4.8µM*	-45%	.
COC(=O)c1ccc(NC(=O)CN2CCN(CC#N)CC2)cc1	-3%	3%	1%	1%	3%	.

Assay outcomes as filed in PubChem BioAssay.
